For 50 compounds, AC50 and activity, negative = inhibition results are on record in PubChem BioAssay AID1851 (National Center for Advancing Translational Sciences (NCATS), 2009).

Where “and” joins values, the source holds several entries; their conditions need not be identical. Equal values may be shown once. Hit rate of the full screen: of about 16,000 compounds, about 5,100 (32%) were called active. Roughly 25% stayed inconclusive and do not appear here. The call rests on the fitted dose curve; in most records, active means well fitted curve in the direction sought with a large enough effect; inconclusive means small, poorly fitted or top-dose-only effect, or effect the other way; inactive means no such curve, though single readings can be large or run the other way. The list shows a part of the results.
On the % scale 0 is the no-effect control and ±100 the full control effect.

Chain of Cytochrome P450 3A4 (Homo sapiens) (P08684 whole entry, looked up): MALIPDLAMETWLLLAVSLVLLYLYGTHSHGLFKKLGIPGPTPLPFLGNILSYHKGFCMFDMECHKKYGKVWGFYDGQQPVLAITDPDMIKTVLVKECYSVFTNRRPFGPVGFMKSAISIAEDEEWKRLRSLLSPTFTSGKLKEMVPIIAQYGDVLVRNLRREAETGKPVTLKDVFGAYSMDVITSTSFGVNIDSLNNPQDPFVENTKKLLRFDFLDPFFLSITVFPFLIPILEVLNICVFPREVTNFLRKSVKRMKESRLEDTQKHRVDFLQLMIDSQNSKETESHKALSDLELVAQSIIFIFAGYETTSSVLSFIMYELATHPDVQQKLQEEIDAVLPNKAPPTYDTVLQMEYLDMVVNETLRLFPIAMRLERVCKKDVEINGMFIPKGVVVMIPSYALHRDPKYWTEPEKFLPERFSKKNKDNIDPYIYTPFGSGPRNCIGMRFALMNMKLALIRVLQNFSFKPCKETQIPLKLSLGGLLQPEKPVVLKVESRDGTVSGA

The assay has as its target Cytochrome P450 3A4 (Homo sapiens) (UniProt P08684). As to the kind of experiment: Cytochrome panel assay with activity outcomes. As to conditions: recombinant CYP, pro-luciferin dealkylation, luminescence, p450-cyp3a4; series mostly up to 57.1 µM.
A word on the AC50: it is the midpoint of the concentration-response curve, whichever way the signal moves. Regarding `COc1ccc(CNc2nc(-c3ccccc3CN(C)C)nc3ccccc23)c(OC)c1`, the AC50 was 7.94 µM (active).

With `Clc1ccc2c(c1)C(c1cccs1)=NNC(c1cccnc1)=N2`, the AC50 is 10 µM (active).

Consider `COc1cccc([C@@H]2Oc3ccc(OC)cc3/C(=N/O[C@@H](C)c3cn([C@H]4COC[C@H]4O)nn3)[C@@H]2O)c1`, for which the AC50 was 3.16 µM (active).

In the case of `CN(Cc1cnc2nc(N)nc(N)c2n1)c1ccc(C(=O)N[C@@H](CCC(=O)O)C(=O)O)cc1`, the AC50 entry is “inactive”.

In the case of `CCOC(=O)N1CCN(C(=O)CCn2nc(-c3ccccc3)ccc2=O)CC1`, the AC50 entry is “inactive”.

For `C/C(=N/O)[C@@H]1C[C@H](CC(=O)O)C1(C)C`, the activity, negative = inhibition was -25.4% [at 11.4 µM] (inactive).

Consider `N[C@@H](C(=O)O)[C@H](CC(=O)O)c1ccc(Cl)cc1`, for which the AC50 entry was “inactive”.

With `COc1ccc(CNC(=O)c2csc(Cc3ccc(OC)cc3)n2)cc1`, the AC50 is 3.16 µM (active).

For the compound `COn1c(SC(C)C)nc2ccccc2c1=O`, the activity, negative = inhibition was 5.93% [at 11.4 µM] (inactive).

Take `COC(=O)c1ccccc1Oc1c(F)c(F)nc(N2CCOCC2)c1F`: the AC50 result is “inactive”.

On to `COc1ccc(C(=O)Nc2ccc3c(c2)nc(CN2CCN(C(C)=O)CC2)n3C)cc1`, for which the activity, negative = inhibition is -0.562% [at 2.29 µM] (inactive).

Consider `O=C1C(=O)c2ccccc2C(O)=C1C(CCc1ccccc1)C1=C(O)c2ccccc2C(=O)C1=O`, for which the activity, negative = inhibition was -5.65% [at 11.4 µM] (inactive).

On to `CCOC(=O)c1cnc(N(C)C)nc1SC(=N)N`, for which the activity, negative = inhibition is -4.2% [at 11.4 µM] (inactive).

Consider `COc1cccc([C@H]2Oc3ccc(OC)cc3/C(=N\O[C@@H](C)c3cn([C@H](CO)Cc4ccccc4)nn3)[C@@H]2O)c1`, for which the AC50 was 3.16 µM (active) and 3.98 µM (active).

Turning to `CCCN(CCC)C(=O)[C@@H](CCC(=O)O)NC(=O)c1ccccc1`, the AC50 result is “inactive”.

As to `Cc1ccc(-n2[nH]c(=O)c3cccnc32)cc1`, the AC50 result was “inactive”.

Turning to `N#Cc1c(-c2cccs2)nc(SCC(=O)c2cccs2)[nH]c1=O`, the activity, negative = inhibition is -3.29% [at 2.29 µM] (inactive).

Consider `N[C@H](C(=O)O)c1cc(O)cc(O)c1`, for which the AC50 was 12.6 µM (active).

For `Cc1ccc(Cn2cccc(NC(=O)NC3CCCCC3)c2=O)cc1`, the AC50 was 12.6 µM (active).

In the case of `Cc1cc(NC(=O)NC(=O)c2ccc(F)cc2F)n[nH]1`, the AC50 result is “inactive”.

With `CCOC(=O)c1cc(-c2ccccc2)sc1NC(=S)Nc1cc(C)ccn1`, the AC50 was 2.82 µM (active).

Turning to `CC(=O)N(/N=C1\Sc2ccccc2C1=O)c1ccccc1`, the AC50 result is “inactive”.

For `COc1ccc(C2CC(=O)CC(=O)C2n2cncn2)cc1` (stereo not given), the half-maximal activity concentration (AC50) was 2.24 µM (active).

Regarding `COc1ccc(-n2c(=O)cnc3cnc(Oc4cccc(Cl)c4)nc32)cc1`, the AC50 was 10 µM (active).

As to `COc1cccc(Cn2c(=O)c(-c3cn(C)c4ccccc34)nc3cnc(N4CCOCC4)nc32)c1`, the AC50 result is “inactive”.

Turning to `O=C(NNC(=O)c1cccnc1)Nc1cccc2ccccc12`, the activity, negative = inhibition is 14.6% [at 0.457 µM] (inactive).

`COc1cccc2c1C(=N)c1c(O)c3c(c(O)c1C2=O)C[C@](O)(C(C)=O)C[C@@H]3O[C@H]1C[C@H](N)[C@@H](O)[C@H](C)O1`: the activity, negative = inhibition was -16% [at 11.4 µM] (inactive).

As for `C=CCC(C(=O)OC)(C(=O)OC)c1ccc([N+](=O)[O-])cn1`, the AC50 result was “inactive”.

Consider `CCCNC(=O)OC[C@H]1O[C@@H](CCO/N=C\[C@@H](NS(=O)(=O)c2ccc(C)cc2)[C@H](C)/C=C\CC(=O)OC)C=C[C@@H]1Oc1ccc(OC)cc1`, for which the concentration at half-maximal activity (AC50) is 3.16 µM (active).

Consider `Cn1cccc1C(=O)N1CCC[C@@]2(CCN(Cc3cc(C(F)(F)F)cc(C(F)(F)F)c3)C2)C1`, for which the half-maximal activity concentration (AC50) was 15.8 µM (active).

In the case of `O=C(COc1ccccc1)Nc1cc(C(F)(F)F)ccc1N1CCCC1`, the AC50 is 3.98 µM (active).

Take `CCN(CC)c1ccc(N2C(=O)/C(=C\c3cccnc3)SC2=S)cc1`: the activity, negative = inhibition was -14.7% [at 2.29 µM] (inactive).

Consider `O=c1cc(N2CCCCC2)c(-c2ccccc2)nn1Cc1ccccc1Cl`, for which the AC50 was 10 µM (active).

As for `CC(=O)N(C[C@@H](C)C(=O)O)c1c(I)cc(I)c(N)c1I`, the AC50 entry is “inactive”.

`N#C/C(=C\Nc1ccccn1)C(=O)C1CC1`: the activity, negative = inhibition was -9.43% [at 11.4 µM] (inactive).

As for `COc1ccc(C2C(C(=O)N3CCOCC3)c3ccccc3C(=O)N2c2ccc(OC)cc2)cc1` (stereo not given), the AC50 was 8.91 µM (active).

For the compound `C=CCn1c(-c2cccn(Cc3ccccc3)c2=O)n[nH]c1=S`, the AC50 is 12.6 µM (active).

For the compound `O=C1C2C3c4ccccc4C(c4ccccc43)C2C(=O)N1c1nc(-c2ccccc2)cs1` (stereo not given), the activity, negative = inhibition was 0.59% [at 2.29 µM] (inactive).

Regarding `O=C(CN1CCN(S(=O)(=O)c2ccc(F)cc2)CC1)Nc1ccc(Cl)c(C(F)(F)F)c1`, the AC50 is 5.01 µM (active).

With `O=C1NC(O)=NC1(c1ccccc1)c1ccccc1`, the AC50 result was “inactive”.

As for `O=C(Nc1ccc(-n2nncc2-c2ccco2)cc1)c1cc2ccccc2oc1=O`, the AC50 was 4.47 µM (active).

In the case of `CC(NC(=O)OCc1ccccc1)C(=O)NCC1CCCO1` (stereo not given), the AC50 entry is “inactive”.

`O=C(C(Cc1ccccc1)N1C(=O)C2C3CCC(C3)C2C1=O)N1CCCCC1` (stereo not given): the half-maximal activity concentration (AC50) is 12.6 µM (active).

As to `C/C(CCN1CCCc2nc(C)c(C)cc21)=N\OC[C@@H](O)[C@@H]1O[C@@H]2OC(C)(C)O[C@@H]2[C@H]1O`, the activity, negative = inhibition was -10.8% [at 11.4 µM] (inactive).

With `CC(C)(C)c1nc(SCC(=O)Nc2ccc3c(c2)OCCO3)c2ccccc2n1`, the concentration at half-maximal activity (AC50) is 7.08 µM (active).

In the case of `O=C(O)c1ccc(C(=O)c2ccccc2C(=O)O)cc1C(=O)O`, the activity, negative = inhibition was -0.636% [at 11.4 µM] (inactive).

For the compound `COc1ccccc1NC(=O)CN1CCC(C(=O)c2ccc(F)cc2)CC1`, the activity, negative = inhibition is -1.8% [at 2.29 µM] (inactive).

As for `N[C@@H](C(=O)O)c1ccc(C(=O)O)c(C(=O)O)c1`, the AC50 entry is “inactive”.

For `O[C@@H](C1=C/C(=C\c2ccncc2)c2ccccc21)c1ccncc1`, the half-maximal activity concentration (AC50) is 0.794 µM (active).

For `CN1c2ccccc2Oc2c(c(=O)n(C)c(=O)n2C)C1c1cccc([N+](=O)[O-])c1` (stereo not given), the AC50 was 15.8 µM (active).
